# From paper PMC5540273 (PLoS ONE, 2017)
# System: ABL2
# Details: concentration: 1 μM,replicates: in singlicate; n = 1
# 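Further: KINOMEscan kinase panel screen.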
row,Structure (SMILES),%Inh [%]
1,CN1CCN(CCNc2nc3cc(Oc4ccc(NC(=O)Nc5cc(C(F)(F)F)ccc5F)cc4)ccc3[nH]2)CC1.Cl.Cl [GW768504],0
2,COc1cccc(OC)c1C(=O)Nc1cccc(-c2nn3ccccc3c2-c2ccnc(Nc3cccc(F)c3)n2)c1 [GSK361065],100
3,CC(=O)Nc1ccc(-c2cc3ncnc(SCC(=O)O)c3s2)cc1,8
4,COC(=O)c1cccc(NC(=O)NC2CCN(c3ccnc(Nc4cc(OC)c(OC)c(OC)c4)n3)C2)c1 (stereo not drawn) [GSK1379767],1
5,NC(=O)Nc1sc(-c2ccc(F)cc2)cc1C(N)=O [GW789449],3
6,CCOC(=O)N1CCC(n2cnc(-c3ccc(F)cc3)c2-c2ccnc(N)n2)CC1 [SB-219952],0
7,C[C@@H]1CCN(C(=O)N2CCCC2)C[C@@H]1N(C)c1ncnc2[nH]ccc12,0
8,COc1cccc(C2=C(Nc3cccc(Cl)c3)C(=O)NC2=O)c1 [SB-341556],8
9,COC(=O)c1cccc(NC(=O)NC2CCN(c3ccnc(NCc4ccc(F)cc4)n3)CC2)c1 [GSK1379860],14
10,O=C(Nc1ccc(Oc2ccc3nc(NC(=O)C4CC4)cn3n2)c(F)c1)c1cccn(-c2ccccc2)c1=O,62
11,Cn1ccc2ncnc(Oc3ccc(NC(=O)Nc4cncc(C(F)(F)F)c4)c(Cl)c3)c21,27
12,CSc1nccc(-c2c(-c3ccc(F)cc3)ncn2CCCN2CCOCC2)n1.Cl [SB-217146],0
